From PubChem BioAssay (NCI)
About 83,000 compounds went through this panel and 20% of them were active in at least one assay; those are over-represented in the sample as a whole.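 Assay: single dose, 48 h. Readout: percent growth (0 = no net growth; negative = cell death). Active: <10.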 Calls of active or inactive are those of the source.

Columns and labels:
Assay in all cases: NCI-60 one-dose screen, 48 h (100 = growth as untreated, 0 = no growth, -100 = all killed)
Conditions in all cases: 10 µM
DU-145 prostate = system: DU-145 prostate
K-562 leukemia = system: K-562 leukemia
MALME-3M melanoma = system: MALME-3M melanoma
MDA-MB-231 breast = system: MDA-MB-231 breast
RXF 393 renal = system: RXF 393 renal
SF-268 CNS = system: SF-268 CNS
SF-295 CNS = system: SF-295 CNS
SF-539 CNS = system: SF-539 CNS
UACC-257 melanoma = system: UACC-257 melanoma
M14 melanoma = system: M14 melanoma

Measured: growth

Cc1noc(C)c1-c1ccc2nc(NC(=O)[C@H]3CCN(C#N)C3)cn2c1
inactive: DU-145 prostate 89.7% | K-562 leukemia 40.5% | MALME-3M melanoma 75.6% | MDA-MB-231 breast 68.2% | RXF 393 renal 83.4% | SF-268 CNS 91.3% | SF-295 CNS 97% | SF-539 CNS 82.3% | UACC-257 melanoma 82.1% | M14 melanoma 77.9%

O=C(COc1ccc(Cl)cc1Cl)Oc1coc(CSc2nc3ccccc3s2)cc1=O
inactive: DU-145 prostate 106% | K-562 leukemia 83% | MALME-3M melanoma 93.4% | MDA-MB-231 breast 86.8% | SF-268 CNS 102% | SF-295 CNS 105% | SF-539 CNS 98.6% | UACC-257 melanoma 27.3% | M14 melanoma 110%

COc1ccc2nc(/C=C/c3ccc(N(C)C)cc3)sc2c1
inactive: DU-145 prostate 111% | K-562 leukemia 73.5% | MALME-3M melanoma 97.4% | MDA-MB-231 breast 95.6% | SF-268 CNS 102% | SF-295 CNS 93.1% | SF-539 CNS 103% | UACC-257 melanoma 119% | M14 melanoma 103%

CS(=O)(=O)Nc1ccc([N+](=O)[O-])cc1Oc1ccccc1
inactive: DU-145 prostate 100% | K-562 leukemia 78% | MALME-3M melanoma 92.4% | MDA-MB-231 breast 118% | SF-268 CNS 98.4% | SF-295 CNS 84.2% | SF-539 CNS 104% | UACC-257 melanoma 94.7% | M14 melanoma 105%

COC(=O)c1c(C)nc(Nc2nc3ccccc3s2)nc1-c1ccc(Cl)cc1Cl
inactive: DU-145 prostate 113% | K-562 leukemia 91.2% | MALME-3M melanoma 97.1% | MDA-MB-231 breast 99.1% | RXF 393 renal 107% | SF-268 CNS 101% | SF-295 CNS 93.3% | SF-539 CNS 103% | UACC-257 melanoma 111% | M14 melanoma 101%

Cn1c([N+](=O)[O-])cnc1/C=C1\Oc2ccc(Br)cc2C1=O
active: DU-145 prostate -57.9% | K-562 leukemia -0.493% | MALME-3M melanoma -53.4% | MDA-MB-231 breast -14.8% | RXF 393 renal -59% | SF-268 CNS -16.9% | SF-539 CNS -59.5% | UACC-257 melanoma -38.5% | M14 melanoma -35%
inactive: SF-295 CNS 11.2%

O=C(O)CNS(=O)(=O)c1ccc(OCCOc2ccc(S(=O)(=O)NCC(=O)O)cc2)cc1
inactive: DU-145 prostate 107% | K-562 leukemia 104% | MALME-3M melanoma 99.7% | MDA-MB-231 breast 108% | RXF 393 renal 106% | SF-268 CNS 98.9% | SF-295 CNS 104% | SF-539 CNS 93.6% | UACC-257 melanoma 104% | M14 melanoma 104%

CC(=O)OC1Oc2ccccc2-c2oc(=O)c(-c3cc(=O)oc4cc(O)ccc34)cc21 (configuration not stated)
inactive: DU-145 prostate 78.3% | K-562 leukemia 33.2% | MALME-3M melanoma 68.9% | MDA-MB-231 breast 86.3% | SF-268 CNS 97.1% | SF-295 CNS 73.6% | SF-539 CNS 89% | UACC-257 melanoma 80.1% | M14 melanoma 72.1%

COCCNCC(O)Cn1c2ccc(Cl)cc2c2cc(Cl)ccc21 (configuration not stated)
active: DU-145 prostate 7.48% | K-562 leukemia -17.1% | MALME-3M melanoma -86.3% | MDA-MB-231 breast -33.1% | RXF 393 renal 3.52% | SF-268 CNS 7.96% | SF-295 CNS -6.61% | SF-539 CNS -85% | UACC-257 melanoma -81% | M14 melanoma -87.4%

CC(C)(C)CC(C)(C)c1ccc(O)c(Cc2ccc(Cl)cc2Cl)c1
active: DU-145 prostate -89.2% | K-562 leukemia -59% | MALME-3M melanoma -89.4% | MDA-MB-231 breast -88.4% | SF-268 CNS -83.6% | SF-295 CNS -91.6% | SF-539 CNS -75.5% | UACC-257 melanoma -66.1% | M14 melanoma -87.9%

CN(C1c2ccccc2Oc2ccccc21)S(=O)(=O)c1cc(Cl)ccc1Cl
inactive: DU-145 prostate 78.2% | K-562 leukemia 14.9% | MALME-3M melanoma 54.3% | MDA-MB-231 breast 69.7% | RXF 393 renal 73.5% | SF-268 CNS 68.6% | SF-295 CNS 29.1% | SF-539 CNS 60.6% | UACC-257 melanoma 63.6% | M14 melanoma 39.2%

COc1ccc(N2CCN(c3nc(-c4ccccc4)c(C#N)c(=O)[nH]3)CC2)cc1
inactive: DU-145 prostate 107% | K-562 leukemia 87.6% | MALME-3M melanoma 80.8% | MDA-MB-231 breast 106% | RXF 393 renal 105% | SF-268 CNS 108% | SF-295 CNS 102% | SF-539 CNS 99.6% | UACC-257 melanoma 109% | M14 melanoma 96.8%

O=S(=O)(NC1c2ccccc2Oc2ccccc21)c1ccccc1
inactive: DU-145 prostate 112% | K-562 leukemia 91.3% | MALME-3M melanoma 97.8% | MDA-MB-231 breast 100% | RXF 393 renal 86.6% | SF-268 CNS 98.9% | SF-295 CNS 97.8% | SF-539 CNS 93.7% | UACC-257 melanoma 98.2% | M14 melanoma 98.7%

Clc1cc(Cl)c(OCCCCCCN2CCNCC2)c(Cl)c1
inactive: DU-145 prostate 67.1% | MALME-3M melanoma 50.1% | RXF 393 renal 24.1% | SF-268 CNS 55.3% | SF-539 CNS 49%
active: K-562 leukemia -43.6% | MDA-MB-231 breast -8.55% | SF-295 CNS -37.8% | UACC-257 melanoma -1.75% | M14 melanoma -43.9%

Cc1ccc(/C=C2\CN(Cc3cn(CCNc4ccnc5cc(Cl)ccc45)nn3)C/C(=C\c3ccc(C)cc3)C2=O)cc1
active: DU-145 prostate -98.5% | K-562 leukemia -14.7% | MALME-3M melanoma -14.9% | MDA-MB-231 breast -27.6% | RXF 393 renal -89% | SF-268 CNS -70.7% | SF-295 CNS -58.8% | SF-539 CNS -51.9% | UACC-257 melanoma -41.1% | M14 melanoma -41.7%

CNC(=O)c1cc(Oc2ccc(NC(=O)Nc3ccc(Cl)c(OC4CCCCC4)c3)c(F)c2)ccn1
inactive: DU-145 prostate 65.6% | K-562 leukemia 17.1% | MALME-3M melanoma 69% | MDA-MB-231 breast 68.7% | RXF 393 renal 79.4% | SF-268 CNS 61% | SF-295 CNS 20.5% | SF-539 CNS 59.9% | UACC-257 melanoma 23.3% | M14 melanoma 40%

Clc1cc(Cl)c(Cl)c(-c2nc(-c3cccnc3)cs2)c1
inactive: DU-145 prostate 37.2% | K-562 leukemia 12% | MALME-3M melanoma 28.6% | MDA-MB-231 breast 74% | SF-268 CNS 85.8% | SF-295 CNS 100% | SF-539 CNS 81.4% | UACC-257 melanoma 64.2% | M14 melanoma 51.8%

C/C(=N\NC(=O)c1sc(=S)n(C)c1N)c1cc2ccccc2o1
inactive: DU-145 prostate 77.4% | MALME-3M melanoma 99.3% | MDA-MB-231 breast 36% | SF-268 CNS 55.9% | SF-539 CNS 71.9% | UACC-257 melanoma 56.5% | M14 melanoma 40.8%
active: K-562 leukemia -10.9% | SF-295 CNS -20.6%

O=C(Nc1cccc([N+](=O)[O-])c1)NN1CCCCCC1
inactive: DU-145 prostate 94.7% | K-562 leukemia 84.1% | MDA-MB-231 breast 77.7% | RXF 393 renal 113% | SF-268 CNS 98.1% | SF-295 CNS 94% | SF-539 CNS 86.9% | UACC-257 melanoma 105% | M14 melanoma 110%

COc1ccc(-c2nc(SCC(=O)c3ccc(Br)cc3)[nH]c(=O)c2C#N)cc1
inactive: DU-145 prostate 103% | K-562 leukemia 96.1% | MDA-MB-231 breast 105% | RXF 393 renal 106% | SF-268 CNS 96.2% | SF-295 CNS 100% | SF-539 CNS 111% | UACC-257 melanoma 111% | M14 melanoma 98.5%

CCOC(=O)C(CCC1=NC(C)(C)CC(C)O1)C(=O)OCC (configuration not stated)
inactive: DU-145 prostate 10.4% | K-562 leukemia 85% | MDA-MB-231 breast 106% | RXF 393 renal 85% | SF-268 CNS 98% | SF-295 CNS 74.5% | SF-539 CNS 102% | UACC-257 melanoma 105% | M14 melanoma 84%

O=[N+]([O-])C1CC2C=CC1C2 (configuration not stated)
inactive: DU-145 prostate 94.7% | K-562 leukemia 101% | MDA-MB-231 breast 111% | RXF 393 renal 99% | SF-268 CNS 89.6% | SF-295 CNS 92.8% | SF-539 CNS 102% | UACC-257 melanoma 105% | M14 melanoma 98.7%

C#CCNCCCN1C(=O)c2ccc3c4c(ccc(c24)C1=O)C(=O)N(CCCNCC#C)C3=O
active: DU-145 prostate -98.8% | K-562 leukemia -4.82% | MDA-MB-231 breast 0.356% | RXF 393 renal -91.4% | SF-268 CNS -26.4% | SF-295 CNS -82.9% | SF-539 CNS -97% | UACC-257 melanoma -87.8% | M14 melanoma -91%

COc1cc(NS(C)(=O)=O)ccc1Nc1c2ccc(Cl)cc2nc2c(OC)cccc12
inactive: K-562 leukemia 13.4% | MDA-MB-231 breast 62.6% | SF-295 CNS 14.5% | UACC-257 melanoma 34.2% | M14 melanoma 14.1%
active: DU-145 prostate -43.6% | RXF 393 renal -11.3% | SF-268 CNS 9.76% | SF-539 CNS -53.8%

C/C(=N\NC(N)=S)C(C)(C)O
inactive: DU-145 prostate 93.2% | K-562 leukemia 37.1% | MDA-MB-231 breast 77.8% | RXF 393 renal 96.2% | SF-268 CNS 95.9% | SF-295 CNS 79.5% | SF-539 CNS 102% | UACC-257 melanoma 32.6% | M14 melanoma 92%

COc1c(C)c(C)c(OC)c2c1[nH]c(=O)c1c3cccnc3cn21
inactive: DU-145 prostate 111% | K-562 leukemia 102% | MDA-MB-231 breast 86.1% | RXF 393 renal 116% | SF-268 CNS 112% | SF-295 CNS 119% | SF-539 CNS 103% | UACC-257 melanoma 126% | M14 melanoma 103%

CCOC(=O)c1cc2c(n1Cc1cc(OC)cc(OC)c1)-c1oncc1CC2
inactive: DU-145 prostate 13.8% | K-562 leukemia 16.7% | MDA-MB-231 breast 30.4% | RXF 393 renal 18.7% | SF-268 CNS 50.5% | UACC-257 melanoma 60.5%
active: SF-295 CNS -4.53% | SF-539 CNS -7.41% | M14 melanoma 1.54%

O=C(N/N=C/c1ccccc1O)c1ccccc1
inactive: DU-145 prostate 32.4% | K-562 leukemia 15.8% | MDA-MB-231 breast 32.5% | RXF 393 renal 41.2% | SF-268 CNS 30% | SF-295 CNS 26% | SF-539 CNS 27.9% | M14 melanoma 26.5%
active: UACC-257 melanoma -8.71%

COc1cc(-c2n/c(=C\c3c(O)[nH]c4ccccc34)cc3c2=Nc2ccccc2-3)cc(OC)c1OC
active: K-562 leukemia 6.57% | RXF 393 renal -22.3% | SF-295 CNS 8.6% | SF-539 CNS 1.21% | M14 melanoma -5.09%
inactive: DU-145 prostate 11.5% | MDA-MB-231 breast 10.8% | SF-268 CNS 19.3% | UACC-257 melanoma 56.2%
